{"source": "PubChem BioAssay (NCI)", "note": "This is part of a sample that, as a whole, favours compounds with a hit. Of some 79,000 tested, about 15% had one in any assay. Values without a mark were called inactive. No stated cut-off is given here; in the data, active means growth inhibition above about 70%; inactive means the rest. Where a SMILES comes first, the peptide text is derived from it.", "data": [{"test": "NCI Yeast Anticancer Drug Screen. Data for the sgs1 mgt1 strain (AID 161);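 further: 0% = growth of cultures given vehicle only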", "settings": "S. cerevisiae sgs1 mgt1 strain, at 50.0 µM, active compounds read high", "in_short": "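Mutant yeast exposed to compound; growth scored against vehicle-only wells.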", "units": {"growth inhibition": "%"}, "values": [{"smiles": "CCOC(=O)CC1(C)OCCO1", "growth inhibition": 8.95}, {"smiles": "NC(Cc1c[nH]c2ccc(Br)cc12)C(=O)O", "note": "(configuration not stated)", "growth inhibition": -17.9}, {"smiles": "COC(=O)C(CCC1(C)OCCO1)=[N+]=[N-]", "growth inhibition": -15.1}, {"smiles": "CCNC(CC(N)=O)C(=O)O", "note": "(configuration not stated)", "growth inhibition": 0.15}, {"smiles": "CCN(CC)CCO/N=C(\\c1ccccc1)c1ccccn1", "growth inhibition": 16.9}, {"smiles": "Cc1ccc(S(=O)(=O)Oc2nc3ccccc3nc2N(S(=O)(=O)c2ccc(C)cc2)S(=O)(=O)c2ccc(C)cc2)cc1", "growth inhibition": 1.3}, {"smiles": "CCOc1ccccc1/C=C/C(=O)O", "growth inhibition": -11.8}, {"smiles": "COc1cc(C)cc2c(-c3c(O)cc(O)c4c3CC(C)N[C@H]4C)cc(-c3cc(-c4c(O)cc(O)c5c4CC(C)N[C@H]5C)c4cc(C)cc(OC)c4c3O)c(O)c12", "note": "(some centres not stated)", "growth inhibition": 7.9}, {"smiles": "CCOC(=O)c1cc2c(oc1=O)-c1cc(C)ccc1OC2C", "note": "(configuration not stated)", "growth inhibition": 8.75}, {"smiles": "CC(=O)Oc1cc(C=O)ccc1O", "growth inhibition": -3.3}, {"smiles": "Cc1n(Cc2ccccc2)nc2sc(N)n[n+]12", "growth inhibition": -56.3}, {"smiles": "COC1OC2COC(c3ccccc3)OC2C(OS(=O)(=O)c2ccc(Br)cc2)C1OS(=O)(=O)c1ccc(Br)cc1", "note": "(configuration not stated)", "growth inhibition": -1.3}, {"smiles": "COC(=O)C1=C(C)NC(C)=C(C(=O)OC)C1c1cccc(N=O)c1", "growth inhibition": 13.3}, {"smiles": "Nc1cc2c(cc1Br)-c1cc(Cl)c(Cl)cc1C2=O", "growth inhibition": -7.15}, {"smiles": "Nc1cnc(N)nc1", "growth inhibition": -21.6}, {"smiles": "CC(=O)/C=C\\c1cc(C)ccc1O", "growth inhibition": 9.3}, {"smiles": "CCC(/C=N/Nc1ccc([N+](=O)[O-])cc1[N+](=O)[O-])(CC)CC", "growth inhibition": -6.25}, {"smiles": "CN(C)c1ccc(-c2nc(N)nc3c2CCCC3)cc1", "growth inhibition": -13.3}, {"smiles": "O=C1C(=C(c2ccc([N+](=O)[O-])cc2)N2CCOCC2)C(=O)c2ccccc21", "growth inhibition": 6.45}, {"smiles": "O=C(OC1CCCC1)c1ccccc1", "growth inhibition": -26.1}, {"smiles": "CC(C)CC(NC(=O)c1ccccc1C(=O)O)C(N)=O", "note": "(configuration not stated)", "growth inhibition": 6.65}, {"smiles": "CC(C)=CCCC(=O)C(c1nc2nnc(N)n2[nH]c1=O)c1nc2nnc(N)n2[nH]c1=O", "growth inhibition": -1.95}, {"smiles": "CCC(=O)N1CCN(C(=O)CC)CC1", "growth inhibition": -5.25}]}, {"test": "NCI Yeast Anticancer Drug Screen. Data for the cln2 rad14 strain (AID 165);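 further: 0% = growth equal to vehicle treated cultures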", "settings": "S. cerevisiae cln2 rad14 strain, at 50.0 µM, active compounds read high", "in_short": "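The screen exposed genetically defined yeast (cln2 rad14) to test compounds and scored growth inhibition relative to vehicle-treated controls.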", "units": {"growth inhibition": "%"}, "values": [{"smiles": "CC(C)CC(NC(=O)C(NC(=O)C(N)C(C)O)C(C)C)C(=O)O", "note": "(stereo not drawn) (H-Thr-Val-Leu-OH; configuration not given here)", "growth inhibition": 5.95}, {"smiles": "CCOc1cc[n+](C)c2ccc(C)cc12", "growth inhibition": 16.3}, {"smiles": "Nc1ncnc(N)c1NC(=O)CCCCc1ccccc1", "growth inhibition": 4.8}, {"smiles": "CCN(CC)CCN(CC)CCN(CC)CC", "growth inhibition": 3.85}, {"smiles": "O=C1NN(c2ccccc2)C(=O)C2C3c4ccccc4C(c4ccccc43)C12", "note": "(configuration not stated)", "growth inhibition": -3.3}, {"smiles": "Cn1c2c(c3ccccc31)C(=O)CC2(C)C", "growth inhibition": -18.2}, {"smiles": "CCCCCCCC(=O)Nc1ccc(-n2c(=O)cc(C)n2C)cc1", "growth inhibition": -32}, {"smiles": "O=C(NC/C=C/Br)NC1CCNc2ccccc21", "note": "(configuration not stated)", "growth inhibition": 28.6}, {"smiles": "CC(C)/C=C1\\CCC(CN(C)C)C1=O", "note": "(configuration not stated)", "growth inhibition": 31.4}, {"smiles": "CCOC(=O)CNc1nc(Cl)nc(NCC(=O)OCC)n1", "growth inhibition": -43.2}, {"smiles": "Cc1c(F)c(F)c(-c2c(F)c(F)c(C)c(F)c2F)c(F)c1F", "growth inhibition": 8.3}, {"smiles": "O=C(O)c1ccnc2c(S(=O)(=O)O)cccc12", "growth inhibition": -35.5}, {"smiles": "O=C(NC(Cc1c[nH]c2ccccc12)C(=O)O)C(=O)c1c[nH]c2ccccc12", "note": "(configuration not stated)", "growth inhibition": 0.9}, {"smiles": "O=C(O)c1ccc(Nc2nc3ccccc3nc2-c2cccs2)cc1", "growth inhibition": 20.7}, {"smiles": "COc1ccc(-c2cc(-c3cc(-c4ccc(OC)cc4)on3)no2)cc1", "growth inhibition": -7.45}, {"smiles": "CC1OC(OCC2COC(O)(Oc3c(-c4ccc(O)c(O)c4)oc4cc(O)cc(O)c4c3=O)C(O)C2O)C(O)C(O)C1O", "note": "(configuration not stated)", "growth inhibition": 0.6}, {"smiles": "CCOC(=O)CC1(C)OCCO1", "growth inhibition": 21.8}, {"smiles": "NC(Cc1c[nH]c2ccc(Br)cc12)C(=O)O", "note": "(configuration not stated)", "growth inhibition": 5.4}, {"smiles": "COC(=O)C(CCC1(C)OCCO1)=[N+]=[N-]", "growth inhibition": 2.85}, {"smiles": "CCNC(CC(N)=O)C(=O)O", "note": "(configuration not stated)", "growth inhibition": -4.05}, {"smiles": "CCN(CC)CCO/N=C(\\c1ccccc1)c1ccccn1", "growth inhibition": -78.3}, {"smiles": "Cc1ccc(S(=O)(=O)Oc2nc3ccccc3nc2N(S(=O)(=O)c2ccc(C)cc2)S(=O)(=O)c2ccc(C)cc2)cc1", "growth inhibition": 10}, {"smiles": "CCOc1ccccc1/C=C/C(=O)O", "growth inhibition": -19}, {"smiles": "COc1cc(C)cc2c(-c3c(O)cc(O)c4c3CC(C)N[C@H]4C)cc(-c3cc(-c4c(O)cc(O)c5c4CC(C)N[C@H]5C)c4cc(C)cc(OC)c4c3O)c(O)c12", "note": "(some centres not stated)", "growth inhibition": 18.9}, {"smiles": "CCOC(=O)c1cc2c(oc1=O)-c1cc(C)ccc1OC2C", "note": "(configuration not stated)", "growth inhibition": -40.6}, {"smiles": "CC(=O)Oc1cc(C=O)ccc1O", "growth inhibition": 1.65}, {"smiles": "Cc1n(Cc2ccccc2)nc2sc(N)n[n+]12", "growth inhibition": -0.55}, {"smiles": "COC1OC2COC(c3ccccc3)OC2C(OS(=O)(=O)c2ccc(Br)cc2)C1OS(=O)(=O)c1ccc(Br)cc1", "note": "(configuration not stated)", "growth inhibition": -14.7}, {"smiles": "COC(=O)C1=C(C)NC(C)=C(C(=O)OC)C1c1cccc(N=O)c1", "growth inhibition": 4.4}, {"smiles": "Nc1cc2c(cc1Br)-c1cc(Cl)c(Cl)cc1C2=O", "growth inhibition": -23.1}, {"smiles": "Nc1cnc(N)nc1", "growth inhibition": -24.4}, {"smiles": "CC(=O)/C=C\\c1cc(C)ccc1O", "growth inhibition": -35.7}, {"smiles": "CCC(/C=N/Nc1ccc([N+](=O)[O-])cc1[N+](=O)[O-])(CC)CC", "growth inhibition": 0.25}, {"smiles": "CN(C)c1ccc(-c2nc(N)nc3c2CCCC3)cc1", "growth inhibition": 22.4}, {"smiles": "O=C1C(=C(c2ccc([N+](=O)[O-])cc2)N2CCOCC2)C(=O)c2ccccc21", "growth inhibition": -30.9}, {"smiles": "O=C(OC1CCCC1)c1ccccc1", "growth inhibition": -29.1}, {"smiles": "CC(C)CC(NC(=O)c1ccccc1C(=O)O)C(N)=O", "note": "(configuration not stated)", "growth inhibition": -0.15}, {"smiles": "CC(C)=CCCC(=O)C(c1nc2nnc(N)n2[nH]c1=O)c1nc2nnc(N)n2[nH]c1=O", "growth inhibition": 17.8}, {"smiles": "CCC(=O)N1CCN(C(=O)CC)CC1", "growth inhibition": -12.8}]}]}
